Data on 61 molecules can be found in PubChem BioAssay AID1117319 (Southern Research Institute, 2015).

Values joined by “and” are separate entries in the source; they are usually repeats but may differ in a detail not shown here. Equal entries are not always repeated. Among all 260,000 compounds or so, about 1,500 (0.58%) were called active. Not shown: some 5% with an inconclusive outcome. Only a sample is shown. Entries with a potency or affinity are not part of this list. A number with no mark means an inactive call.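 Rule for the calls: active = inhibition above a set limit at one or more doses, reproduced on every date tested; inconclusive = results disagree between test dates, or hit never tested in dose response; inactive = the rest.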

The assay addresses Virion infectivity factor (Human immunodeficiency virus type 1 group M subtype B (isolate BH10)) + Virion infectivity factor (Human immunodeficiency virus type 1 group M subtype B (isolate BRU/LAI)) + Virion infectivity factor (Human immunodeficiency virus type 1 group M subtype B (isolate PCV12)) + Virion infectivity factor (Human immunodeficiency virus type 1 group M subtype B (isolate HXB2)) + DNA dC->dU-editing enzyme APOBEC-3G (Homo sapiens) (UniProt P69720+P69721+P69722+P69723+Q9HC16). The experiment in a line: HIV-1 Vif–A3G interaction blockers – biochemical, TR-FRET, GST-Vif 1-94, biotin-A3G peptide, dose response retest, primary screen (AID 1117319).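 Note: Vif residues 1-94 fused to GST binding biotinylated APOBEC3G peptide 110-148; 0% = full assay without inhibitor and 100% = GST in place of GST-Vif.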 As to conditions: TR-FRET GST-Vif / biotin-A3G peptide binding; active compounds read high.
For the molecule `O=S(=O)(Nc1cccc(-n2cnnn2)c1)c1ccccc1F`, the inhibition is -7.41%.

In the case of `COc1ccc(N=Cc2sc3ccccc3c2Cl)cc1`, the inhibition is 0.88%.

Regarding `Oc1c(C=Nc2ccccc2)sc2ccccc12`, the inhibition is -6.91%. The value for `CCCOc1ccc(NC(N)=O)cc1OCCC` was 0.61%. The value for `C=C1CCN([C@H](C(=O)NCc2ccc(OC)cc2)C(C)C)S(=O)(=O)c2ccccc21` was 2.28%; that for `CCCn1nnc(NC(=O)c2ccc(-c3cc(Cl)ccc3Cl)o2)n1` was 3.66%; that for `O=C(NNC(=O)c1ccc(Cl)c(Cl)c1)c1cccnc1` was -10.1%.

On to `COCc1nnc(NS(=O)(=O)c2ccc(Cl)cc2)s1`, for which the inhibition was -13.7%.

Consider `Nc1ccc(S(=O)C(F)(F)F)cc1` (stereo unspecified), for which the inhibition is -4.35%. In the case of `Cc1ccnc2ccc(P(=O)(c3ccccc3)c3ccccc3)cc12`, the inhibition is -4.5%. Under `CC[n+]1ccc(C[n+]2ccccc2)c2ccccc21` stands 31.8%; under `Cc1cc[n+](CCC(=O)O)c2ccccc12`, 27.6%; under `CC(C)CN(C(=O)COC(=O)Cc1c[nH]c2ccccc12)C1CCS(=O)(=O)C1` (stereo unspecified), -1.62%. In the case of `Cn1cnc([N+](=O)[O-])c1C(=O)Nc1cccc([N+](=O)[O-])c1`, the inhibition is -0.16%. Under `CCc1ccc(NC(=O)CSCc2ccc(C(=O)O)cc2)cc1` stands 2.67%; under `O=C(/C(=C(\[O-])c1ccccc1)[n+]1ccc2ccccc2c1)c1ccc(Cl)cc1`, -6.22%. Consider `Cc1cc(C)c(S(=O)(=O)Nc2cc(SCC(=O)O)c(O)c3ccccc23)cc1C`, for which the inhibition was 29.4%. The value for `Cc1ccc(C)c(S(=O)(=O)Nc2cc(SCC(=O)O)c(O)c3ccccc23)c1` was 30.9%; that for `COC(=O)c1cc2sccc2n1CC(=O)Nc1ccc(OC)c(OC)c1OC` was -6.58% and -2.62%; that for `Cc1ccc(-c2nnc3n2CCCCC3)cc1` was 32.1%. Under `C1CCc2nnc(-c3nnc4n3CCCCC4)n2CC1` stands -7.36%. The value for `O=C(Nc1cccc2nsnc12)c1ccc2c(c1)OCO2` was -0.24%; that for `COc1cccc(OCC(O)CN2CCN(c3ccc(Cl)cc3)CC2)c1` (stereo unspecified) was 2.34%.

In the case of `COc1ccc(O)c(/C=N/c2sc(C)c(C)c2C#N)c1`, the inhibition is 10.1%.

For `COc1ccc(S(=O)(=O)N2CCOCC2)cc1C(=O)Nc1cc(C)on1`, the inhibition was 2.2%. The value for `Cc1nn(-c2ccccc2)c(Cl)c1C1C(C#N)=C(N)Oc2c1c(C)nn2-c1ccccc1` (stereo unspecified) was 2.03%; that for `CCOC(=O)C1=C(C)OC(N)=C(C#N)C1c1c(C)nn(-c2ccc(C)cc2)c1Cl` (stereo unspecified) was 1.7%.

For the molecule `CC(=O)c1cccc(OCc2cc(C(=O)N(C)Cc3nccs3)no2)c1`, the inhibition was -3%.

Regarding `CC(C)(C)c1ccc(N2C(=O)CC(C/C=C/c3ccccc3)C2=O)cc1` (stereo unspecified), the inhibition is -5.69%.

For `O=C(COC(=O)c1ccc(S(=O)(=O)Nc2ccccc2)cc1)NCc1ccco1`, the inhibition is 3.75%. Take `O=C(COC(=O)c1ccc(NS(=O)(=O)c2cccs2)cc1)NCC1CCCO1` (stereo unspecified): the inhibition is -1.37%. The value for `CC1CC(=O)Nc2ccccc2N1C(=O)CN1C(=O)C(=O)N(C)C1=O` (stereo unspecified) was 3.84%; that for `CC(=O)Nc1ccc(/C=N/Nc2nncc3ccccc23)cc1` was -1.2%; that for `Cc1cccc(C)c1NC(=O)COC(=O)CN1C(=O)C2CCCCC2C1=O` (stereo unspecified) was -6.55%. The value for `O=C1C2C3C=CC(C3)C2C(=O)N1c1ccccc1` (stereo unspecified) was 23.8%; that for `O=C1C2C3CCC(CC3)C2C(=O)N1c1ccccc1` (stereo unspecified) was 3.86%. Under `COc1ccc(-c2nc(SC(CC(=O)NCCO)c3cccs3)n[nH]2)cc1` (stereo unspecified) stands -4.6%; under `Cc1ccc(-c2nnc(N3CCOCC3)c3ccccc23)cc1S(=O)(=O)N(C)C`, -45.2%; under `Cc1nc(NCCc2ccccc2)c2nnn(Cc3ccccc3)c2n1`, -8.97%.

As for `COc1ccc(CC(=O)NCc2ccccc2F)cc1S(=O)(=O)N1CCOCC1`, the inhibition is -8.33%. The value for `Cc1ccccc1NC(=O)Cc1nc(COC(=O)COc2cccc(C)c2C)cs1` was -1.31%; that for `Cc1ccc(-c2nn[nH]n2)o1` was -6.6%. With `COCCNC(=O)/C(C#N)=C/c1cccc(/C=C(\C#N)C(=O)NCCOC)c1`, the inhibition is -1.66%. Take `COCCNC(=O)/C(C#N)=C/c1ccc(OC(=O)c2cccs2)c(OC)c1`: the inhibition was 12.9%. Under `CCCN1C2CCCC1CC(NC(=O)c1ccccc1Br)C2` (stereo unspecified) stands -0.94%; under `COc1cc(C2NC(=O)NC3=C2C(=O)OC3)cc(OC)c1OC` (stereo unspecified), -6.88%; under `Cn1cc(C(=O)Nc2ccc(Cl)cc2)c(C(F)(F)F)n1`, -6.34%. The value for `COc1ccc(NC(=O)CCC(=O)N/N=C/c2ccc([N+](=O)[O-])s2)cc1` was 23.7%; that for `CCCN1C(=O)/C(=C/c2ccc(C)s2)NC1=S` was 1.31%; that for `COc1ccc(Sc2ccc(/C=C3\C(=O)NN(c4ccccc4)C3=O)o2)cc1` was 27.1%. The value for `COc1ccc(NCc2ccc([N+](=O)[O-])s2)cc1` was -7.61%; that for `CCN1C(=O)/C(=C/c2ccc(C)s2)NC1=S` was 20.4%. In the case of `Cc1ccc(/C=C2/NC(=O)N(Cc3ccc(Br)cc3)C2=O)o1`, the inhibition was 18.3%. In the case of `CC(=O)c1sc(NC(=O)c2ccc(F)cc2)nc1-c1ccccc1`, the inhibition was -5.82%. The value for `C[C@@H](CO)NC(=O)c1ccc2c3n(nc2c1)-c1ccccc1CO3` was -3.9%. The value for `COc1cccc(CN2CCC(n3nccc3NC(=O)C3CC3)CC2)c1` was 3.21%; that for `CCCN1CCN(CC(O)COC(c2ccc(OC)cc2)c2ccc(OC)cc2)CC1` (stereo unspecified) was 3.65%.

As to `Cc1cccc(NC(=O)c2sc3nc(-c4ccc(F)cc4)cn3c2C)n1`, the inhibition is -26.2%.

On to `O=C(NC(=S)Nc1ccccc1N1CCCC1)c1cccc(F)c1`, for which the inhibition was 5.9%. With `COc1cc(/C=N/Nc2nc(=O)[nH]nc2C)cc([N+](=O)[O-])c1O`, the inhibition is 5.18%. Under `O=C(NC1CCCCC1)c1ccccc1NC(=O)C1CC(=O)N(c2ccc(Cl)cc2)C1` (stereo unspecified) stands 31.5%.
